# Data published in the supplement of paper PMC8728848.
# This is one part of a sample in which the strongest signals are shown more often than they occur.
# B1: Agalectin (Anopheles gambiae) (protein)
# chain: MSNRPFTAKFPRYPENGDEVFIRGKLKDDAKSFSVNFCLPRPAQVAEHQTPPYIALHFKTIYDERDDTSRVVLNWKNLQWQQEEVLDNYWHVDRSQTFRVVFRLHEDCIKVFVNSVDHPPDYQFPVQLPLDQIESIELWDDVEHVEEISFRYDNGNSY
# Assays:
# Assay in all cases: glycan array binding signal (z-score within array); higher = stronger binding
# Conditions in all cases: glycan notation: IUPAC condensed, linker removed
# [1] = molecular target: GalNAc(b1-3)Gal(a1-4)Gal(b1-4)GlcNAc(b1-3)Gal(b1-4)Glc
# Summary of the method: (§1)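 The binding signal is a Z-score computed within each array. Data were drawn from 3228 arrays in the Consortium for Functional Glycomics database, restricted to those with a known protein sequence. Scores were averaged over arrays of the same protein sequence at different concentrations or buffers, and over linkers, and negative values can be taken as non-binding.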
# [2] = molecular target: GalNAc(b1-4)GlcNAc(b1-2)Man
# Summary of the method: as §1
# Glc(b1-4)Glc = molecular target: Glc(b1-4)Glc
# Summary of the method: as §1
# [3] = molecular target: GlcNAc(b1-2)Gal(b1-3)GalNAc
# Summary of the method: as §1
# [4] = molecular target: GlcNAc(b1-2)[GlcNAc(b1-4)]Man(a1-3)[GlcNAc(b1-4)][GlcNAc(b1-2)[GlcNAc(b1-6)]Man(a1-6)]Man(b1-4)GlcNAc(b1-4)GlcNAc
# Summary of the method: as §1
# GlcNAc(b1-3)Gal(b1-4)Glc = molecular target: GlcNAc(b1-3)Gal(b1-4)Glc
# Summary of the method: as §1
# [5] = molecular target: GlcNAc(b1-3)Gal(b1-4)GlcNAc(b1-2)Man(a1-3)[GlcNAc(b1-3)Gal(b1-4)GlcNAc(b1-2)Man(a1-6)]Man(b1-4)GlcNAc(b1-4)GlcNAc
# Summary of the method: as §1
# [6] = molecular target: GlcNAc(b1-3)Gal(b1-4)GlcNAc(b1-3)Gal(b1-4)GlcNAc(b1-2)[GlcNAc(b1-3)Gal(b1-4)GlcNAc(b1-3)Gal(b1-4)GlcNAc(b1-6)]Man(a1-6)[GlcNAc(b1-3)Gal(b1-4)GlcNAc(b1-3)Gal(b1-4)GlcNAc(b1-2)Man(a1-3)]Man(b1-4)GlcNAc(b1-4)[Fuc(a1-6)]GlcNAc
# Summary of the method: as §1
# [7] = molecular target: GlcNAc(b1-3)Gal(b1-4)GlcNAc(b1-3)Gal(b1-4)GlcNAc(b1-3)Gal(b1-4)GlcNAc(b1-3)Gal(b1-4)GlcNAc(b1-2)Man(a1-3)[GlcNAc(b1-3)Gal(b1-4)GlcNAc(b1-3)Gal(b1-4)GlcNAc(b1-3)Gal(b1-4)GlcNAc(b1-3)Gal(b1-4)GlcNAc(b1-2)Man(a1-6)]Man(b1-4)GlcNAc(b1-4)GlcNAc
# Summary of the method: as §1
# [8] = molecular target: GlcNAc(b1-3)Gal(b1-4)GlcNAc(b1-3)Gal(b1-4)GlcNAc(b1-3)GalNAc
# Summary of the method: as §1
# [9] = molecular target: Neu5Ac(a2-3)Gal(b1-3)GalNAc(b1-3)Gal(a1-4)Gal(b1-4)Glc
# Summary of the method: as §1
# [10] = molecular target: Neu5Ac(a2-3)Gal(b1-3)GlcNAc(b1-2)[Neu5Ac(a2-3)Gal(b1-3)GlcNAc(b1-4)]Man(a1-6)[Neu5Ac(a2-3)Gal(b1-3)GlcNAc(b1-2)Man(a1-3)]Man(b1-4)GlcNAc(b1-4)GlcNAc
# Summary of the method: as §1
# [11] = molecular target: Neu5Ac(a2-3)Gal(b1-4)GlcNAc(b1-2)Man(a1-3)[Neu5Ac(a2-3)Gal(b1-4)GlcNAc(b1-2)Man(a1-6)]Man(b1-4)GlcNAc(b1-4)[Fuc(a1-6)]GlcNAc
# Summary of the method: as §1
# [12] = molecular target: Neu5Ac(a2-3)Gal(b1-4)[Fuc(a1-3)]GlcNAc(b1-2)Man
# Summary of the method: as §1
# [13] = molecular target: Neu5Ac(a2-3)Gal(b1-4)[Fuc(a1-3)]GlcNAc(b1-6)[Neu5Ac(a2-3)Gal(b1-3)]GalNAc
# Summary of the method: as §1
# [14] = molecular target: Neu5Ac(a2-3)Gal(b1-4)[Fuc(a1-3)]GlcNAc6S
# Summary of the method: as §1
# [15] = molecular target: Neu5Ac(a2-6)Gal(b1-4)GlcNAc
# Summary of the method: as §1
# [16] = molecular target: Neu5Ac(a2-6)Gal(b1-4)GlcNAc(b1-2)Man(a1-3)[Gal(b1-4)GlcNAc(b1-2)Man(a1-6)]Man(b1-4)GlcNAc(b1-4)GlcNAc
# Summary of the method: as §1
# [17] = molecular target: Neu5Ac(a2-6)Gal(b1-4)GlcNAc(b1-2)Man(a1-3)[Neu5Ac(a2-6)Gal(b1-4)GlcNAc(b1-2)Man(a1-6)]Man(b1-4)GlcNAc(b1-4)[Fuc(a1-6)]GlcNAc
# Summary of the method: as §1
# [18] = molecular target: Neu5Ac(a2-6)Gal(b1-4)GlcNAc(b1-3)Gal(b1-4)GlcNAc(b1-3)Gal(b1-4)GlcNAc(b1-2)Man(a1-3)[Neu5Ac(a2-6)Gal(b1-4)GlcNAc(b1-3)Gal(b1-4)GlcNAc(b1-3)Gal(b1-4)GlcNAc(b1-2)Man(a1-6)]GalNAc
# Summary of the method: as §1
# [19] = molecular target: Neu5Ac(a2-6)Gal(b1-4)GlcNAc(b1-3)[Neu5Ac(a2-6)Gal(b1-4)GlcNAc(b1-6)]GalNAc
# Summary of the method: as §1
# [20] = molecular target: Neu5Ac(a2-8)Neu5Ac(a2-3)Gal(b1-3)GalNAc(b1-4)[Neu5Ac(a2-8)Neu5Ac(a2-3)]Gal(b1-4)Glc
# Summary of the method: as §1
# [21] = molecular target: Neu5Ac(a2-8)Neu5Ac(a2-3)[Gal(b1-3)GalNAc(b1-4)]Gal(b1-4)Glc
# Summary of the method: as §1
# [22] = molecular target: Neu5Ac(b2-6)Gal(b1-4)GlcNAc
# Summary of the method: as §1
# [23] = molecular target: Neu5Gc(a2-8)Neu5Gc(a2-3)Gal(b1-4)GlcNAc(b1-3)Gal(b1-4)GlcNAc
# Summary of the method: as §1
binder,measurement,setting,value
B1,glycan array binding signal (z-score),[1],0.038
same,glycan array binding signal (z-score),[2],0.499
same,glycan array binding signal (z-score),Glc(b1-4)Glc,-0.613
same,glycan array binding signal (z-score),[3],-1.34
same,glycan array binding signal (z-score),[4],-0.389
same,glycan array binding signal (z-score),GlcNAc(b1-3)Gal(b1-4)Glc,-0.291
same,glycan array binding signal (z-score),[5],-0.912
same,glycan array binding signal (z-score),[6],3.5
same,glycan array binding signal (z-score),[7],3.07
same,glycan array binding signal (z-score),[8],-0.362
same,glycan array binding signal (z-score),[9],0.518
same,glycan array binding signal (z-score),[10],0.945
same,glycan array binding signal (z-score),[11],-0.933
same,glycan array binding signal (z-score),[12],0.193
same,glycan array binding signal (z-score),[13],3.95
same,glycan array binding signal (z-score),[14],3.86
same,glycan array binding signal (z-score),[15],0.241
same,glycan array binding signal (z-score),[16],-0.321
same,glycan array binding signal (z-score),[17],5.84
same,glycan array binding signal (z-score),[18],2.96
same,glycan array binding signal (z-score),[19],-0.501
same,glycan array binding signal (z-score),[20],0.647
same,glycan array binding signal (z-score),[21],-0.464
same,glycan array binding signal (z-score),[22],-0.879
same,glycan array binding signal (z-score),[23],0.981
